According to PubChem BioAssay (NCATS):
Inconclusive results are not listed. Active and inactive are the calls of the source. The call rests on the fitted dose curve; in most records, active means well fitted inhibition curve with a large enough effect; inconclusive means small, poorly fitted or top-dose-only effect; inactive means flat fitted curve, though single readings scatter. Where a SMILES comes first, the peptide text is derived from it. Bridges are numbered along the chain shown (N, C = ends). [ ]: non-standard residue; d: D form. The star is where a group is joined. X1 = CC[C@@H](C)[C@@H](N)C1=N[C@H](C(=O)*)CS1; d(aIle) = CC[C@H](C)[C@@H](N)C(=O)O; dOrn = NCCC[C@@H](N)C(=O)O
On the % scale 0 is the no-effect control and ±100 the full control effect; potency means the concentration at half of the fitted maximal effect.

The molecules below were run against Voltage-gated inwardly rectifying potassium channel KCNH2 (Homo sapiens) (UniProt Q12809) (assay: qHTS Assay for Small Molecule Inhibitors of the Human hERG Channel Activity (AID 588834;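 further: lower thallium flux fluorescence means stronger hERG block; nearly all actives have a fitted effect of over 50% in size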; on activity change, negative = inhibition: top concentration of the series differs between compounds)). Conditions: U2OS BacMam hERG, FluxOR thallium flux fluorescence; series mostly up to 46.1 µM; activity change, negative = inhibition: at the top concentration.
Chain of Voltage-gated inwardly rectifying potassium channel KCNH2 (Homo sapiens) (Q12809 whole entry, looked up): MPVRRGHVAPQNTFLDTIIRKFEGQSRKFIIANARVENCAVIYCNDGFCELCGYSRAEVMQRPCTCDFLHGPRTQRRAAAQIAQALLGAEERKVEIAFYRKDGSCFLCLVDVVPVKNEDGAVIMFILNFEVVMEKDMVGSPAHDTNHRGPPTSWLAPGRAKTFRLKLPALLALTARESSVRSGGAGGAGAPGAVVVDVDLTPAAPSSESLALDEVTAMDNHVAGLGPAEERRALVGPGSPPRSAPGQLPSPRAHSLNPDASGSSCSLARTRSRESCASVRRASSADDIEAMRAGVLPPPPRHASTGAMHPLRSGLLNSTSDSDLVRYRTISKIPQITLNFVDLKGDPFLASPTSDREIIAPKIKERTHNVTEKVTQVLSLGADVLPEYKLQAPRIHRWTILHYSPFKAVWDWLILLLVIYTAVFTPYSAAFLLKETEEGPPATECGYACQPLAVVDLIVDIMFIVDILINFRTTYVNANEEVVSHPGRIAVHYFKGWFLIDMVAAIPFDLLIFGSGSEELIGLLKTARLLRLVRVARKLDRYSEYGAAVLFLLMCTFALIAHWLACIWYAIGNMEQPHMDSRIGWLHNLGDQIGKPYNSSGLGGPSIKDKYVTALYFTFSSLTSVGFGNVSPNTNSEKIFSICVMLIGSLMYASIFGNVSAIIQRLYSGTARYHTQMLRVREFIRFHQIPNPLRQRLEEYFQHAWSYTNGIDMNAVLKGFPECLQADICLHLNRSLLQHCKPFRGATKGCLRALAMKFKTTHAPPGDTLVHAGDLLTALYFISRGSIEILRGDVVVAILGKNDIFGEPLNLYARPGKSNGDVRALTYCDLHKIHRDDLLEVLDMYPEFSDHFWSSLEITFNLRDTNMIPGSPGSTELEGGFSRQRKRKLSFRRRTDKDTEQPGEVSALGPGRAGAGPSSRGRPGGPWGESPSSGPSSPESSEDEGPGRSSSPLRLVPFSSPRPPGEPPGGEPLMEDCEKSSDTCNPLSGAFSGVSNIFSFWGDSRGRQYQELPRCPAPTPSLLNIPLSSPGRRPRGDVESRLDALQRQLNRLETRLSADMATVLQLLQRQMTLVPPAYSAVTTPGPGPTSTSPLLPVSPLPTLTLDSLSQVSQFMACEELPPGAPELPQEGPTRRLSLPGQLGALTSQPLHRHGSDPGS
How it was run: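 Blockade is seen as reduced FluxOR thallium-flux fluorescence in U2OS cells expressing hERG from a BacMam construct, in Opti-MEM with 2% FCS. Concentration-response data fitted to the Hill equation for AC50.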
For `CCOC(=O)c1c[nH]c2cc(OCC(C)C)c(OCC(C)C)cc2c1=O`, the “activity change, negative = inhibition” value was 3.52% (inactive).
With `O=C(O)CCCC/C=C(\c1ccccc1)c1cccnc1` the “activity change, negative = inhibition” value was 0.719% (inactive).
`CC(C)[C@H](N)C(=O)OCC(CO)OCn1cnc2c(=O)[nH]c(N)nc21` (stereo partly drawn) was tested, and the “activity change, negative = inhibition” value was 3.79% (inactive).
In the case of `CNC(=O)C[C@@H](N)C(=O)N[C@@H](C(=O)N[C@@H]1C(=O)N2[C@@H]1SC(C)(C)[C@@H]2C(=O)O)c1ccc(O)cc1`, the “activity change, negative = inhibition” value is reported as 14% (inactive).
With `Cc1cc(O)c2c(c1)O[C@@]1(C)CC[C@H]3C(C)(C)CCCC34CO[C@@H]2[C@H]41` (stereo partly drawn) the “activity change, negative = inhibition” value was -29.4% (inactive).
`O=C(O)[C@H]1C(=CCO)O[C@H]2CC(=O)N12` was tested, and the “activity change, negative = inhibition” value was 14.8% (inactive).
In the case of H-RKDVY-OH, the “activity change, negative = inhibition” value is reported as 2.74% (inactive).
For `CC[C@@H](C(=O)[C@@H](C)[C@@H](O)[C@H](C)[C@@H]1O[C@@H]([C@@H](CC)C(=O)O)CC[C@@H]1C)[C@H]1O[C@]2(C=C[C@@H](O)[C@]3(CC[C@@](C)([C@H]4CC[C@](O)(CC)[C@H](C)O4)O3)O2)[C@H](C)C[C@@H]1C`, the “activity change, negative = inhibition” value was 22.7% (inactive).
With `COc1c(O[C@@H]2O[C@H](CO)[C@@H](O)[C@H](O)[C@H]2O)cc2c(c1OC)-c1ccc(SC)c(=O)cc1[C@@H](NC(C)=O)CC2` the “activity change, negative = inhibition” value was 5.55% [at 20.6 µM] (inactive).
In the case of `CC1(O)CCC(C(C)(C)O)CC1` (stereo not drawn), the “activity change, negative = inhibition” value is reported as 2.7% (inactive).
With `CC1CCC(NC(=O)N(CCCl)N=O)CC1` (stereo not drawn) the “activity change, negative = inhibition” value was 3.74% (inactive).
With `C[C@H]1[C@@H](OC(=O)CCC(=O)O)O[C@@H]2OC3(C)CC[C@H]4[C@H](C)CC[C@@H]1[C@@]24OO3` the “activity change, negative = inhibition” value was 3.74% (inactive).
With `NC(=O)CC[C@@H]1NC(=O)[C@H](Cc2ccccc2)NC(=O)[C@H](Cc2ccc(O)cc2)NC(=O)[C@@H](N)CSSC[C@@H](C(=O)N2CCC[C@H]2C(=O)N[C@@H](CCCN=C(N)N)C(=O)NCC(N)=O)NC(=O)[C@H](CC(N)=O)NC1=O` the “activity change, negative = inhibition” value was 10.2% (inactive).
In the case of `CC(=O)[C@@]1(O)CC[C@H]2[C@@H]3C=C(Cl)C4=CC(=O)[C@@H]5C[C@@H]5[C@]4(C)[C@H]3CC[C@@]21C`, the “activity change, negative = inhibition” value is reported as 3.34% (inactive).
For `CCCCCCCCCCCCCCCCCCOCC(COP(=O)([O-])OCC[N+](C)(C)C)OC` (stereo not drawn), the “activity change, negative = inhibition” value was 5.61% (inactive).
In the case of `CC[C@@H](C)[C@@H](N)C1=N[C@H](C(=O)N[C@@H](CC(C)C)C(=O)N[C@@H](CCC(=O)O)C(=O)N[C@@H](C(=O)N[C@@H]2CCCCNC(=O)[C@@H](CC(N)=O)NC(=O)[C@@H](CC(=O)O)NC(=O)[C@@H](Cc3cnc[nH]3)NC(=O)[C@@H](Cc3ccccc3)NC(=O)[C@@H]([C@H](C)CC)NC(=O)[C@@H](CCCN)NC2=O)[C@@H](C)CC)CS1` (X1-LE[d(aIle)][dK][dOrn][dI][dF][dH][dD][dN]; lactam 4-C), the “activity change, negative = inhibition” value is reported as 2.25% [at 20.6 µM] (inactive).
For `CC(CN(C)C)CN1c2ccccc2Sc2ccc(C(F)(F)F)cc21` (stereo not drawn), the Potency was 11.2 µM (active).
With `O=C(OCc1ccccc1)c1cccnc1` the “activity change, negative = inhibition” value was -26.5% (inactive).
`CC1CS(=O)(=O)CCN1/N=C/c1ccc([N+](=O)[O-])o1` (stereo not drawn) was tested, and the “activity change, negative = inhibition” value was 13% [at 20.6 µM] (inactive).
`CCCCCc1ccc(C)cc1O` was tested, and the “activity change, negative = inhibition” value was -26% (inactive).
`C=Cc1c(C)c2cc3nc(cc4[nH]c(cc5nc(cc1[nH]2)C(C)=C5CCC(=O)OC)c(CCC(=O)O)c4C)[C@@]1(C)C3=CC=C(C(=O)OC)[C@H]1C(=O)OC` was tested, and the “activity change, negative = inhibition” value was 1.17% (inactive).
With `CC(=NCc1ccccc1)c1ccccc1O` the “activity change, negative = inhibition” value was 17.8% (inactive).
`CN1CCN(C(c2ccccc2)c2ccc(Cl)cc2)CC1` (stereo not drawn) was tested, and the Potency was 5.62 µM (active).
In the case of `C=CC[N+]1([C@H]2C[C@H]3[C@@H]4CC[C@H]5C[C@H](O)[C@@H](N6CCOCC6)C[C@]5(C)[C@H]4CC[C@]3(C)[C@H]2OC(C)=O)CCCC1`, the “activity change, negative = inhibition” value is reported as 17.7% (inactive).
With `Cc1cc(C(=O)NCCc2ccc(S(=O)(=O)NC(=O)NN3CCCCCC3)cc2)no1` the “activity change, negative = inhibition” value was 18.2% (inactive).
For `O=P(O)(O)OC[C@H]1O[C@](O)(COP(=O)(O)O)[C@@H](O)[C@@H]1O`, the “activity change, negative = inhibition” value was 6.34% (inactive).
In the case of `NC(=O)Oc1ccc(Cc2ccccc2)cc1`, the “activity change, negative = inhibition” value is reported as 9.93% (inactive).
`NC(=O)OCC(O)COc1ccc(Cl)cc1` (stereo not drawn) was tested, and the “activity change, negative = inhibition” value was 2.72% [at 20.6 µM] (inactive).
In the case of `CCCCC[C@H](O)/C=C/[C@@H]1[C@H]2C/C(=C/CCCC(=O)O)O[C@H]2C[C@H]1O`, the “activity change, negative = inhibition” value is reported as 15.9% (inactive).
In the case of `COc1ccc(C(=O)CCC(=O)O)c2ccccc12`, the “activity change, negative = inhibition” value is reported as 26.7% (inactive).
`O=C(NCCNCC(O)COc1ccc(O)cc1)N1CCOCC1` (stereo not drawn) was tested, and the Potency was “inactive”.
With `O=C1NCCN1c1ncc([N+](=O)[O-])s1` the “activity change, negative = inhibition” value was 14.4% [at 20.6 µM] (inactive).
`CCN(CC)C(=O)c1cccnc1` was tested, and the “activity change, negative = inhibition” value was -14.6% (inactive).
For `CCN(CC)CCC(=O)N1c2ccccc2Sc2ccc(Cl)cc21`, the Potency was 14.1 µM (active).
`O=C1c2ccccc2CN2C(=O)c3ccccc3CN12` was tested, and the “activity change, negative = inhibition” value was 8.12% (inactive).
With `CS(=O)(=O)c1ccc([C@@H](O)[C@@H](COC(=O)CN)NC(=O)C(Cl)Cl)cc1` the “activity change, negative = inhibition” value was 1.5% (inactive).
For `O=P(O)(O)CP(=O)(O)O`, the “activity change, negative = inhibition” value was -4.68% (inactive).
`CC(C)C[C@@H](NC(=O)[C@@H](O)[C@H](N)Cc1ccccc1)C(=O)O` was tested, and the “activity change, negative = inhibition” value was 7.66% (inactive).
